In the library only some 7.9% were active in any assay of this set; here they are far more common.
LASV entry inh – qHTS for Inhibitors of binding or entry into cells for Lassa Virus | Lassa virus pseudotype entry inhibition, cell reporter | Potency, µM (doses to about 37.9 µM), usual class: inhibitors | 300,000 tested, 1.2% active; calls by dose curve; tested in HEK293 cells; also: nearly all actives have a fitted effect of over 50% in size
MARV entry inh – qHTS for inhibitors of binding or entry into cells for Marburg Virus; Marburg virus pseudotyped entry inhibition, cell reporter; 300,000 tested, 1.8% active; Potency, µM (titrated, usually from 37.8 µM), hits mostly inhibitors; calls by dose curve; tested in HEK293 cells
FMDV inh – High Throughput Screening for Foot and Mouth Disease Virus Antivirals; Potency, µM (doses to about 57.9 µM), most hits filed as inhibitors; 410,000 tested, 1.2% active; FMDV antiviral cell-based qHTS; calls by dose curve; tested in HEK293T cells; also: read-out not given here; nearly all actives have a fitted effect of over 45% in size
HCMV antiviral – qHTS Assay for inhibitors of the human cytomegalovirus (HCMV) | activity change, negative = inhibition, % at 57.5 µM | 410,000 tested, 4.5% active | HFF cells, HCMV-luciferase reporter, 72 h; stronger effect = lower value | AID 1259415, 2018; in the data active = activity change below about -60%; inconclusive = no clear call, values can overlap the other calls; inactive = above about -39%
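Inhibition of viral replication was scored as loss of reporter luminescence in HFFs infected with HCMV-luciferase (MOI 1 PFU/cell) for 72 h; compounds tested at 2 doses, normalized to buffer and Salinomycin controls.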
HCV inhibitor – qHTS Assay for Inhibitors of Hepatitis C Virus (HCV); 340,000 tested, 3.4% active; Huh7.5.1 HCVcc-Cre infection, luciferase reporter, 44 h; AID 651820, 2012; Potency, µM (doses to about 41.8 µM), most hits filed as inhibitors; active = well fitted inhibition curve with a large enough effect; inconclusive = small, poorly fitted or top-dose-only effect, or another doubt; inactive = no such curve, though single readings can be large or run the other way
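Cells (1,000/well) were plated 4 h before compound, then infected with HCVcc-Cre virus (~0.5 moi). After 44 h further culture, infection was read as luciferase luminescence following a 15 min substrate incubation at room temperature.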
Numbers stand for hits; 0 = inactive; ? = inconclusive; - = not tested or not shown; ! = a repeat was not active.

SMILES	LASV entry inh	MARV entry inh	FMDV inh	HCMV antiviral	HCV inhibitor
Cn1c(SCc2ccccc2)nc2ccsc2c1=O	?	?	0	?	10µM
CCN(CC)CCCNc1cc(-c2ccccc2)nc(C)n1	0	0	0	0	-
Fc1ccc(Nc2nc3nonc3nc2Nc2cccc(C(F)(F)F)c2)cc1	?	2.2µM	?	-101	-
COc1cc(/C=C(\CC(=O)O)c2nc3ccccc3s2)cc(OC)c1O	0	0	0	0	0
C[C@]12CC[C@H]3C(CCC4(O)CC(O)CC[C@]34C=O)C1=CC[C@H]2c1ccc(=O)oc1 (some centres not stated)	-	-	0	-98.6	0
CC(C(=O)O)n1cc(Cl)cn1 (configuration not stated)	0	0	0	?	4.5µM
CCOC(=O)CC(=O)CSc1ncnc2c1nnn2-c1ccc(OC)cc1	0	0	0	0	0
O=S(=O)(Nc1cc2nc3ccccc3nc2n1Cc1ccccc1)c1ccc(Cl)cc1	7.31µM!	?	0	-90.7	?
CCCCN(C)CCNC(=O)C1CCN(S(=O)(=O)c2cccc3nsnc23)CC1	-	-	0	0	0
CCOc1ccc(CCNC(=O)C2CC(=O)N(CCc3ccc(OC)c(OC)c3)C2)cc1OCC (configuration not stated)	0	0	0	0	?
COc1ccc(C(=O)N/C(=C\c2cn(S(=O)(=O)N(C)C)c3ccccc23)C(=O)NCCN2CCOCC2)cc1	-	-	0	0	0
CCn1c(/C=C/Nc2ccccc2)[n+](CC)c2cc(Cl)c(Cl)cc21	?	12.6µM	0	0	?
COc1cc(OC)c(OC)cc1/C=N/N(C)c1ccccc1	0	?	0	0	8.9µM
O=C(NCc1cc([N+](=O)[O-])ccc1O)c1cccc(NS(=O)(=O)c2ccccc2)c1	0	0	0	-	-
CCCS(=O)(=O)NCc1c(C)ncc2c1CCN(C(=O)/C=C/c1cccc(Cl)c1)C2	-	-	0	-	-
CCc1noc(C)c1C(=O)N1CCSC1=Nc1cccc(Cl)c1C	?	?	?	-82	0
O=C(Cc1ccccc1)N/N=C/c1ccccn1	0	0	-	-83.8	0
CCc1nc2cc(C(=O)NC3CCOC(C)(C)C3)cc(NC(=O)c3ccccc3OC)c2n1C (configuration not stated)	-	-	0	-	-
OC(c1ccc2c(c1)CN(Cc1cccn1-c1cccnc1)CCO2)C1CCCCC1 (configuration not stated)	-	-	0	-	-
COc1ccccc1CNC(=O)CN(c1ccccc1OC)S(C)(=O)=O	0	-	0	0	-
CCOc1ccc2oc(C(=O)NCc3ccccc3CN3CCCC3)c(C)c2c1	-	-	?	0	16µM
COc1cccc(C2=NC(C)(C)NC(c3ccccc3O)C2)c1 (configuration not stated)	0	0	0	0	0
N#C/C(=N\Nc1ccc(F)cc1)C(=O)C1CC1	-	-	0	0	0
O=[N+]([O-])c1ccc2c(c1)-c1ccccc1C2=NO	0	?	0	-69.7	?
Cc1ccc(NC(=O)c2cc(NC(=O)CCC(=O)O)ccc2N2CCCCC2)cc1	0	0	-	0	0
SMILES	LASV entry inh	MARV entry inh	FMDV inh	HCMV antiviral	HCV inhibitor
CCOC(=O)c1c(-n2c(C)cc(C=O)c2C)sc2c1CCCC2	9.2µM	11.6µM	0	0	?
COc1cccc(CC(=O)n2nc(N)c3cc4ccc(OC)cc4nc32)c1	-	-	0	0	0
Cn1c(SCc2ccc(Br)cc2)nc2ccccc2c1=O	0	0	?	0	?
COc1cc(CCCN2CCNC[C@@H]2c2ccccc2)cc(OC)c1OC	-	-	0	-72	0
COc1ccc2[nH]c3c(c2c1)CCN=C3C	-	-	0	-92	2.8µM
O=C(CSC1=Nc2ccccc2N=C(c2ccc(F)cc2)C1)Nc1cccc(C(F)(F)F)c1	?	-	0	0	-
COc1ccc(NS(=O)(=O)c2cc(NC(=O)c3ccc(C)o3)ccc2N2CCCCC2)cc1	?	?	0	-89.9	?
O=C(CSc1nc(-c2ccccc2)cc(C(F)(F)F)n1)NCc1ccco1	0	0	-	0	?
COc1ccc(CC(=O)N2CCN(c3ccccc3F)CC2)cc1OC	?	?	0	0	11.2µM
Cc1ccc(/C=C2/SC(=S)N(CCCC(=O)Nc3ccc(O)cc3)C2=O)cc1	?	?	0	-100	0
CCOC(=O)c1c(NC(=O)CN2CCCCC2)sc(CN(C)C)c1-c1ccccc1	?	?	0	0	22µM
COc1cc(/C=N/NC(=Nc2ccc(C)cc2)c2nc3ccccc3s2)ccc1O	13µM	?	17.8µM	-68.4	?
CCC(=O)N1CCc2cc(CNC(=O)Cc3ccc(F)cc3)ccc21	0	-	0	0	-
COc1cc(NS(=O)(=O)c2ccc(NC(=O)c3ccccc3C(=O)O)cc2)nc(OC)n1	?	0	0	0	-
S=C(NN=Cc1ccccn1)N(Cc1ccccn1)Cc1ccccn1	?	1.26µM	0	-76.8	1.26µM
COCCNCc1nc2sc(C)c(-c3ccccc3)c2c(=O)[nH]1	0	0	0	-101	0
COc1cccc(Nc2cc3c(cn2)cc(-c2cnn(C)c2)n3C)c1	-	-	-	0	-
CCOc1ccc(-c2cn3ccccc3n2)cc1	?	3.5µM	0	0	0
O=C1CN(C(=O)CSc2nc(-c3ccc(Cl)cc3)cs2)c2ccccc2N1	0	?	?	?	14.1µM
CCOc1ccc(CCNC(=O)C2CC(=O)N(CCc3ccccc3)C2)cc1OCC (configuration not stated)	0	0	0	-72	0
COc1ccc([C@@H]2NC3=C(CCC3)[C@@]3(C#N)C(OC)(OC)N=C(N)[C@]23C#N)cc1	-	0	-	-	-
CC12CCC(C(=O)N(CCCN3CCN(Cc4ccccc4)CC3)C1=O)C2(C)C (configuration not stated)	0	?	0	-90	0
O=C(O)c1cc([N+](=O)[O-])c(NCCC2=CCCCC2)c([N+](=O)[O-])c1	-	-	0	0	0
O=C(NCc1ccccc1CN1CCCC1)c1cc2cc(Cl)ccc2o1	-	-	0	0	10µM
Cc1ccc(-c2cc(=O)c3ccccc3[nH]2)cc1	?	?	0	0	?
COc1ccc(OC)c([C@@H](O)[C@H](C)N)c1	-	-	0	-	-
Fc1ccc(CNC(=S)Nc2cccc(C(F)(F)F)c2)cc1	?	?	0	0	?
COc1ccc(OC)c(NC(=O)c2ccc3c(=O)n(CCc4ccccc4)c(=S)[nH]c3c2)c1	?	?	0.794µM	?	?
CC(C)C(=O)N[C@H]1CCCN1C(=O)C=Cc1ccccc1	?	0	-	-	-

Screens from PubChem.
